The source of these data is paper PMC12136788.

T1: UNK ZnF1-3 (human, UniProt Q9C0B0 31-174)
T1 sequence: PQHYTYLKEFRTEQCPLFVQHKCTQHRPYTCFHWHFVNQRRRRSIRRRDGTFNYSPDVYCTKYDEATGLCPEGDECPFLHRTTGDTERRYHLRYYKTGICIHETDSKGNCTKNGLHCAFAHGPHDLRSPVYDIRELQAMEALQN

B1: 44216504_44217224_307_CDS_ENSG00000096384_ENST00000371646|human|control|control (ssRNA)
RNA: GGGAGUUCUACAGUCCGACGAUCCAAAGUCAGGGUACGUUCCUGAGGGUUGGGGAUGAUGUCAAUUUUCAGCUCUUUACCACUGUCCAACUUCGAAGGGUCUGUCAGGCUCUCAUAGCGAAUCUUGUCCAAGGCAUCAGAAGCCAACAGAGGAUUGAGCAUCA
B2: chr16:49524686:49524687:-_ENSG00000102935_ENST00000562871|hu_mus|FALSE|FALSE (ssRNA)
RNA: GGGAGUUCUACAGUCCGACGAUCAAUUAAAAGGAAAUAUUCAGACAAUAGCCAAGCAAUCACAUCACGAUGCACAAUUACCUAGAAUUGCAAUUAAAAAGUAGUUAACUGAAGGGGGGGGGGGGGAGAAAGAAAAACAAGAAACAACAGAGGAUUGAGCAUCA
B3: chr2:203071746:203071747:-_ENSG00000116030_ENST00000392246|hu_hu|FALSE|FALSE (ssRNA)
RNA: GGGAGUUCUACAGUCCGACGAUCCACCACAAGCCUGAAAAUGCAAUGUCCUGAAAAAGGUGACCUCUCUGUGCACACGUAAUUUUUAAAAAGGAGAGGGUAAUAUGAAGGGGACUGAGGCUUGAUCACCAAAAAUCAGCACAACAACAGAGGAUUGAGCAUCA
B4: chr7:151048522:151048523:+_ENSG00000013374_ENST00000566856|hu_mus|hu_hu_hu_mus_True|48_98 (ssRNA)
RNA: GGGAGUUCUACAGUCCGACGAUCCUGUUUCUUAUUUAUGACAAUUUUGAUGUAAUUUUCUUGAAAUCCGAAAGUUUCAGCUAUUUGGGACCUCAGUUCUCUACCAGUGACAUGCAAGCGGGUCUCCAACAAGCUUUUCUUAUCCAACAGAGGAUUGAGCAUCA
B5: chr7:138235809:138235810:+_ENSG00000122779_ENST00000415680|hu_mus|FALSE|FALSE (ssRNA)
RNA: GGGAGUUCUACAGUCCGACGAUCAGAAGCAUCACACCUUGCACGAAGAAGGUGCCGUAACCUGUAUGUAAUCAGCCGCUUGCUGUACAGCAAGGCUGUGCUGCUGCCACUGGAAACAGCCCAUUUAGAAAAAUGCAUGACGUGCAACAGAGGAUUGAGCAUCA
B6: chr3:67279072:67279073:+_ENSMUSG00000027774_ENSMUST00000077271|mus_mus|FALSE|FALSE (ssRNA)
RNA: GGGAGUUCUACAGUCCGACGAUCUGCCCAGAAUCCUACCUCUUGAUGAGAGGACUGUGAGUUUUGAGGCCAACAGGGGCUAUAUACACACAGCCCUUAUGUCCAAAAAAAAAAAAAGCAGUGAAGUAAAUUUAUAUAUAUUUUCAACAGAGGAUUGAGCAUCA
B7: chr1:133829981:133829982:+_ENSMUSG00000026434_ENSMUST00000062264|mus_hu|motif|central (ssRNA)
RNA: GGGAGUUCUACAGUCCGACGAUCUAUCAGAAAUAUAGAAUACAUUUUUCAAUCUAAUGAAUUAAUUUUAAAAGGGACCCGGAACAAGAAGCCCAAUCAAAUGCACACAAGUAAUCUAGAAGACAUGAUUACCUCUAAAAUAUGCAACAGAGGAUUGAGCAUCA
B8: chr1:133829981:133829982:+_ENSMUSG00000026434_ENSMUST00000062264|mus_hu|FALSE|FALSE (ssRNA)
RNA: B7 RNA with G80U, G81A
B9: 55340085_55340205_1272_CDS_ENSMUSG00000021488_ENSMUST00000099490|mouse|control|control (ssRNA)
RNA: GGGAGUUCUACAGUCCGACGAUCUUCUUUCUGUUUCCCUCUUUUCCUAAGGACAGGUAGUUCUUCAAAUUGAUGUCUGCCUUCAAACAUGACGAUUGCUUUUCCAGCCACCCAGGCUUUUUCAGAAGGGUCUCCAAAAGCCUCCAACAGAGGAUUGAGCAUCA
B10: chr3:120321071:120321072:+_ENSG00000065518_ENST00000184266|hu_hu|FALSE|FALSE (ssRNA)
RNA: GGGAGUUCUACAGUCCGACGAUCUCAUUGCCAGACUUAAUAUGAGAGGUGAAAUGUUCGAUCCAAUUUUCCUUCCUGGAUAAGUUUUUCUUUCCUAUCCCUCUCAGUUUUGAUAAUAUAAUAAAUGAAGAUGAGGGGCCCAAACAACAGAGGAUUGAGCAUCA

Substitutions are numbered along the chain they refer to. The full ranking holds about 24,000 sequences; the median of “enrichment r” is about 0.99, and the highest 2% start at about 3.7. Many of the other results were omitted from the sample, so the highest values are more common in it than they were.

For the assay, the target named is T1, UNK ZnF1-3. Description: nsRBNS (natural sequence RNA bind-n-seq); RBNS binding buffer (assumed for nsRBNS): 25 mM Tris pH 7.5, 150 mM KCl, 3 mM MgCl2, 0.01% Triton X-100, 500 ug/ml BSA, 20 U/ml SUPERase-In, 4 C; UNK is unkempt and MSI1 is Musashi-1; names of the RNAs are library labels; protein concentration not given here; high values mean tight binding.
B1 had a binding signal of 0.999 enrichment R.

B2 displayed a binding signal of 1.26 enrichment R.

B3 registered a binding signal of 3.8 enrichment R.

Take B4: the binding signal worked out at 0.854 enrichment R.

B5 returned a binding signal of 0.971 enrichment R.

B6 returned a binding signal of 4.32 enrichment R.

B7 yielded a binding signal of 5.06 enrichment R.

Molecule B8 had a binding signal of 4.97 enrichment R.

Consider B9, for which the binding signal was found to be 0.635 enrichment R.

Take B10: the binding signal was determined as 2.02 enrichment R.
